PTHR1 agonist: qHTS for PTHR1 Agonists: Primary Screen; AID 743266, 2014; HEK293 GP2 PTHR1 cells, GloSensor cAMP luminescence, 1 h; 410,000 compounds, 0.075% hits; Potency, µM (top dose mostly 115 µM), for the others: at the highest dose activation, hits mostly activators; further: nearly all actives have a fitted effect of over 55% in size
Target sequence (Q03431 whole entry, looked up): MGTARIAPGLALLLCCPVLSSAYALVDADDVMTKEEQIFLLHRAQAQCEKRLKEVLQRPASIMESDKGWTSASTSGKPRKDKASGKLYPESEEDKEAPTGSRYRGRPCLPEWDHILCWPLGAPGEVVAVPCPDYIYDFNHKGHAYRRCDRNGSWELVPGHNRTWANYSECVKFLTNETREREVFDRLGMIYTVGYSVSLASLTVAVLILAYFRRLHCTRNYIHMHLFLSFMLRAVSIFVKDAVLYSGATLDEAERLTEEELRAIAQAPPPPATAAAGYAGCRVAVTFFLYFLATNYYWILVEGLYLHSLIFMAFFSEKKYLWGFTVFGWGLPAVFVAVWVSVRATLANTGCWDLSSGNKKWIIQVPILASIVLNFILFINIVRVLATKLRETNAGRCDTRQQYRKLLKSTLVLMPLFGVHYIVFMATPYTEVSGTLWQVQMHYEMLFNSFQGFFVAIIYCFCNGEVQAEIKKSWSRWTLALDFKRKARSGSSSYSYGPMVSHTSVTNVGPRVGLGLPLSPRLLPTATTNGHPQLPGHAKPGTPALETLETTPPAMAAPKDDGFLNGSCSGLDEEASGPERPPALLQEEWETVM
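HEK-293-derived GP2 cells expressing PTHR1 and a GloSensor cAMP reporter, 3,000/well, plated overnight, given luciferin plus IBMX (each 0.5 mM as added) for 1 h at 37 °C, then compound for 1 h at 37 °C. Luminescence was read after 15 min at room temperature.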
GLP-1R agonist: qHTS of GLP-1 Receptor Agonists | Glucagon-like peptide 1 receptor (Homo sapiens), P43220 | HEK293 GLP-1R CRE-luciferase, luminescence, 4-6 h; cells express a hypersensitive GLP-1R form | Potency, µM (series often up to 45.6 µM), without a hit: at the top dose activation, actives largely listed as activators | 380,000 compounds, 0.007% hits | AID 624172, 2012; further: % of control where 0% means no effect
HEK293 tox: qHTS of GLP-1 Receptor Inverse Agonists: Cytotox Screen. HEK293 cAMP-luciferase reporter cells, luminescence, 24 h. Potency, µM (series often up to 38.3 µM), for the others: at the top dose activity change, negative = inhibition, hits mostly inhibitors. 410,000 compounds, 0.13% hits. AID 624418, 2012;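 further: loss of luciferase light is scored as toxicity; on the % scale 0 is the no-effect control and ±100 the full control effect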
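Seeding density was 200 cells/uL; after overnight-length (12 h) culture, 23 nL compounds went on for 24 h at 37 °C. Readout used a luciferase detection reagent, luminescence taken after 12 min at room temperature.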
GLP-1R inv ag: qHTS of GLP-1 Receptor Inverse Agonists (Inhibition Mode) | Glucagon-like peptide 1 receptor (Homo sapiens), P43220 | HEK293 GLP-1R CRE-luciferase, luminescence, 24 h; GLP-1R form is constitutively active | Potency, µM (highest dose often 38.3 µM), without a hit: top-dose activity change, negative = inhibition, actives largely listed as inhibitors | 410,000 compounds, 1.6% hits | AID 624417, 2012; further: on the % scale 0 is the no-effect control and ±100 the full control effect; nearly all actives have a fitted effect of over 55% in size
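qHTS in 1536-well format: reporter HEK293 cells expressing constitutive GLP-1R activity in DMEM + 10% Nu serum, 24 hr with compounds at 37 deg C, luminescence read after 12 min with detection reagent.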
* marks the source's active call; other numbers are inactive results; i = inactive; ? = inconclusive; nt = not tested or not shown; [ ] = dose if it differs, or a comment. Shown are actives, neighbours in structure and some others; about 1.7% of the full set was active somewhere. The call rests on the fitted dose curve; in most records, active means well fitted curve in the direction sought with a large enough effect; inconclusive means small, poorly fitted or top-dose-only effect, or another doubt; inactive means no such curve, though single readings can be large; an effect the other way counts as inactive or inconclusive. Potency means the concentration at half of the fitted maximal effect.

SMILES	PTHR1 agonist	GLP-1R agonist	HEK293 tox	GLP-1R inv ag
CCCCOc1ccc(CSCCNC(=S)Nc2ccccc2)cc1	-31.4%	-4.2%	3.16µM*	1.78µM*
Oc1c(Cl)cc(CN2CCOCC2)c2cccnc12	-0.9%	-2.8%	?	?
COc1cc(-c2nc(-c3ccccc3)c(-c3ccc(Br)cc3)[nH]2)cc(OC)c1O	i	nt	-13.1%	11.2µM*
COc1cc(CNCCO)cc(Br)c1OCc1ccccc1Cl	i	-1.4%	?	6.31µM*
Cc1ccc(C)c(OCC(O)CN2CCc3ccccc3C2)c1C (stereo not given)	-26.6%	19.1%	-0.7%	8.91µM*
O=C(c1ccncc1)N1N=C(c2ccc(Br)cc2)CC1c1ccccc1O (stereo not given)	-91.9%	6.7%	0.1%	?
O=S(=O)(O)CC(S)CS (stereo not given)	nt	-5.0%	nt	nt
CCOc1cc(CNCCSc2nnnn2C)cc(Br)c1OCc1ccccc1	-25.0%[57.5 µM]	5.7%	-25.1%	5.62µM*
CCCCCOc1ccc(CSCCNC(=S)Nc2ccccc2)cc1	-20.9%	-3.6%	-6.5%[1.53 µM]	?
COc1cccc(C2CC(c3c(-c4ccccc4)c4cc(Cl)ccc4[nH]c3=O)=NN2S(C)(=O)=O)c1OC (stereo not given)	i	-18.2%	-4.4%	?
CCC(Sc1nc2cc3c(cc2c(=O)n1CCCC(=O)NCc1ccc2c(c1)OCO2)OCO3)C(=O)NCCCOC (stereo not given)	i	nt	-4.7%	4.2%
Cc1cc(=O)n2c(nc3ccccc32)[nH]1	31.6µM*	12.4%	17.0%	103.1%
Cc1ccc(NC2=Nc3ccccc3CS2)cc1	-17.5%[57.5 µM]	-17.6%	-9.8%	6.31µM*
O=c1c2ccccc2oc2ccc(C#CC3(O)CCCCC3)cc12	-27.5%	-1.0%	-27.0%	7.08µM*
CCCCCCCN1C2=NCCN2c2ccccc21	i	-3.0%	?	5.62µM*
OCc1ccnc2c(O)cccc12	-3.2%	-6.5%	?	8.91µM*
COc1ccc(C(=O)NCC(=O)OCc2cc(=O)n3nc(C4CCCCC4)sc3n2)cc1	-1.3%	nt	-1.2%	-4.8%
COc1ccc(OC)c(NC(=O)c2oc3c(c2C)-c2nn(Cc4ccc(Cl)cc4)cc2CC3)c1	i	nt	3.3%	-7.6%
O=C(CSc1nnnn1C1CCCC1)N1CCCc2ccccc21	-32.6%	18.9%	27.7%	?
Cc1ccc2c(c1)c1c(n2CC(O)Cn2c(C)nc3ccccc32)/C(=N\O)CCC1 (stereo not given)	i	-11.6%	?	10µM*
O=C(c1ccc2[nH]c3c(c2c1)CCCC3)N1CCN(c2ccc(F)cc2)CC1	i	-5.4%	-1.0%[1.53 µM]	?
C[C@H](CO)N1C[C@H](C)[C@@H](CN(C)C(=O)Nc2ccc(C(F)(F)F)cc2)Oc2c(NC(=O)Nc3ccc(C(F)(F)F)cc3)cccc2C1=O	-20.4%	-11.3%	?	11.2µM*
Cc1nc2nc(C)n(CCN3CCOCC3)c(=O)c2c(-c2cccc([N+](=O)[O-])c2)c1C(=O)CCCCCCCCCCN1CCC(c2ccccc2)(c2ccccc2)CC1	i	-9.4%	?	2.82µM*
COc1ccc(-n2nc(C(=O)O)c(=O)n(C)c2=O)cc1	i	nt	-6.9%	6.1%
Cc1cccc(Cn2cc(C(=O)c3ccccc3)c(=O)c3cc4c(cc32)OCO4)c1	-15.5%	nt	-10.1%	-5.7%
SMILES	PTHR1 agonist	GLP-1R agonist	HEK293 tox	GLP-1R inv ag
Cc1csc2nc(-c3cccc(NC(=O)C(C)C)c3)cn12	i	nt	-9.3%	5.5%
CCc1c(C)nc(SCc2nc(-c3ccccc3C)no2)[nH]c1=O	-67.0%	nt	-1.1%	2.4%
CCOc1ccc(Cn2c(CNS(=O)(=O)c3cccs3)nc3cccnc32)cc1	-22.1%	nt	-5.9%	1.7%
CCC(=O)O[C@@]1(C(=O)SCF)[C@@H](C)C[C@H]2[C@@H]3C[C@@H](F)C4=CC(=O)C=C[C@@]4(C)[C@]3(F)[C@@H](O)C[C@]21C	nt	-4.3%[19.8 µM]	nt	nt
Cc1csc(NC(=O)c2c(-c3c(Cl)cccc3Cl)noc2C)n1	i	0.6%	5.7%	11.2µM*
CC(C)(CC(=O)NCc1ccc(Cl)cc1Cl)CC1=NS(=O)(=O)c2ccccc2N1	-39.1%	-2.8%	?	8.91µM*
CCN(CC)c1ccc(NC(=O)CN2CCN(CC(=O)Nc3ccc(OC)cc3)CC2)cc1	-1.5%	2.1%	0.5%	-9.6%
CCOc1ccc(NC(=O)NCCCCc2ccccc2)cc1	-24.3%	0.4%	6.0%	-29.5%
C=CCN(Cc1cc(OC)ccc1OC)C(=O)c1cc2ccc(OC)cc2[nH]1	-18.6%	10.8%	-4.4%	11.2µM*
CCOc1ccc(NC(=O)c2ccc3nc(Cc4ccccc4)oc3c2)cc1	-20.5%	nt	-12.2%	?
CCOc1ccccc1CNS(=O)(=O)c1ccc2c(c1)CCCN2C(C)=O	-26.2%	nt	-6.8%	2.5%
O=C(CO/N=C/c1ccccc1)N1c2ccccc2Oc2ccccc21	-61.4%	-1.2%	-11.0%	8.91µM*
Cc1cccc(CCNc2ncnc3onc(-c4ccc(Cl)cc4)c23)c1	-31.8%	0.7%	1.2%	-2.9%
CN(Cc1nc(-c2ccc(Cl)cc2)no1)C(=O)CCN1C(=O)[C@H]2CC=CC[C@H]2C1=O	-29.9%	3.8%	1.1%	2µM*
COc1ccc(-c2nn(-c3ccccc3)cc2/C=N/Nc2ccc3ccccc3n2)cc1OC	-19.2%	16.9%	12.6µM*	?
CCc1ccc(OCC(=O)NC2CCCCC2)c(Br)c1	-29.7%	16.5%	12.5%	?
CCCCn1nnc(NC(=O)COc2cc(C)ccc2C(C)C)n1	i	5.9%	-11.9%	7.94µM*
CCn1c(=O)cc(OCC(=O)N2CCN(c3ccc(C)cc3)C(C)C2)c2ccccc21 (stereo not given)	-27.0%	-1.4%	-16.6%	?
CC(C)(C)Cc1c(-c2ccc(F)cc2)nc2ccc(Cl)cn12	-49.5%	-5.4%	?	5.62µM*
COCCS(=O)(=O)N(Cc1ccc(Br)cc1)[C@@H](C)C(=O)OC	-2.9%	-0.1%	6.0%	2.7%
CC1CCCCN1C(=O)c1ccc2c(c1)N(Cc1ccc(Cl)cc1)C(=O)c1ccccc1S2=O (stereo not given)	-13.4%	-5.7%	1.3%	-15.9%
COc1ccc(N(CC(=O)NC2CC3CCC2C3)S(=O)(=O)c2ccc(C)cc2)cc1 (stereo not given)	-13.9%	0.2%	-6.4%	10µM*

Source: PubChem BioAssay
